# Reference: PubChem BioAssay AID1460 (National Center for Advancing Translational Sciences (NCATS), 2008)
# The campaign covered roughly 270,000 compounds. About 5,800 (2.1%) were called active. About 16% were inconclusive and are not listed. Shown is part of a subset that was picked to be rich in actives. Unmarked numbers belong to inactive results. Calls follow the shape of the dose curve; as a rule, active = well fitted inhibition curve with a large enough effect; inconclusive = small, poorly fitted or top-dose-only effect; inactive = flat fitted curve, though single readings scatter.
# Molecular target: Microtubule-associated protein tau (Homo sapiens) (UniProt P10636)
# Assay: qHTS for Inhibitors of Tau Fibril Formation, Thioflavin T Binding; also: nearly all actives have a fitted effect of over 55% in size
# Details: recombinant tau K18 P301L (four-repeat tau fragment), heparin-induced fibrillization, ThT fluorescence; series mostly up to 57.4 µM; activity, negative = inhibition: at the top concentration
# Summary of the method: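 In this qHTS, human K18 P301L tau is incubated with compound and heparin for 6 hr at 37 C, and Thioflavin T fluorescence then reports fibril load.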
# % is scaled to controls: 0 for no effect and ±100 for the full control effect; potency is read from the fitted curve at half-maximal effect.
# Chain of Microtubule-associated protein tau (Homo sapiens) (P10636 561-689 P618L limits assumed): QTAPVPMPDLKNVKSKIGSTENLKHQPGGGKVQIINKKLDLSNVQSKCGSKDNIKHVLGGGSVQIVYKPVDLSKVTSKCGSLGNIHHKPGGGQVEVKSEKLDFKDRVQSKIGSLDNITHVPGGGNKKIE
SMILES,"activity, negative = inhibition [%]",Potency
COc1ccc(-c2nc3ccccc3o2)cc1NC(=O)c1cc([N+](=O)[O-])ccc1N1CCOCC1,-9.81,–
CN(C)c1ccc(/C=C/C(=O)c2ccc(O)cc2)cc1[N+](=O)[O-],–,4.47 µM (active)
C=CC(C1=CC(=O)C=CC1=O)c1ccc(O)cc1 (configuration not stated),–,28.2 µM (active)
CCOc1ccc(N2CC(C(=O)NCCN3C(=O)S/C(=C\c4cccnc4)C3=O)CC2=O)cc1 (configuration not stated),–,22.4 µM (active)
O=C(Nc1ccc2nc(SCCOc3ccccc3Cl)sc2c1)c1ccco1,5.98,–
COc1ccc(-n2c(SCC(=O)Nc3ccc(Cl)c(C)c3)nc3n[nH]c(C)c3c2=N)cc1,-6.68,–
COc1cccc(C(=O)NCc2ccc3c(c2)CCN3C(=O)c2ccncc2)c1,-1.82,–
COc1ccc(CN2C(=O)CC(Cc3ccc(C)cc3)C2=O)cc1OC (configuration not stated),-2.42,–
COc1ccc(OC)c(Nc2nc(-c3ccc(O)c(O)c3)cs2)c1,–,10 µM (active)
Cc1cccc(-c2nc(SCC(=O)Nc3cc(C)on3)c3c(=O)n(C)c(=O)n(C)c3n2)c1,-3.19,–
CCN(Cc1ccccc1)C(=O)c1cn(-c2cccc(OC)c2)c(=O)c2ccccc12,-12,–
COc1cc(/C=N/NC(=O)CCc2n[nH]c(=O)[nH]c2=O)ccc1O,-4.7,–
COc1ccccc1N1CCN(c2ncnc3onc(-c4ccc(F)cc4)c23)CC1,-11,–
O=C(CSc1nnc(-c2ccccc2F)o1)Nc1cccc(C(F)(F)F)c1,-3.91,–
CC(=O)Oc1cccc(N2C(=O)CC(Nc3ccc(N4CCOCC4)cc3)C2=O)c1 (configuration not stated),–,15.8 µM (active)
COc1ccc2c(c1)C(=C(C#N)C#N)C(=O)N2CCc1ccccc1,–,28.2 µM (active)
CCOC(=O)c1c(NC(=O)c2cccs2)sc(C)c1C,4.08,–
CC(C)Cn1c(=O)c2ccccc2n2c(-c3cccc(Cl)c3)nnc12,-17.1,–
COc1cc(SC#N)ccc1N=Cc1c(C)[nH]n(-c2ccc(C)cc2)c1=O,–,14.1 µM (active)
CCOC(=O)c1cnc2[nH]c3ccccc3n2c1=O,6.45,–
COC(=O)CC1Oc2ccccc2-n2cc(-c3ccccc3)nc21 (configuration not stated),-13.4,–
CC(C)(C)OC(=O)NCCCC1=CC2=CC(=O)C(C)(OC(=O)c3ccco3)C(=O)C2=CO1 (configuration not stated),-0.483,–
Cc1cccn2c(=O)c(C(=O)NC(C)c3ccccc3)cnc12 (configuration not stated),5.77,–
Cc1ccc(Cl)cc1NC(=O)NC1COc2ccccc2C1 (configuration not stated),3.8,–
CCS(=O)(=O)N1CCc2cc(C(=O)NCc3ccc(OC)cc3)ccc21,-4.87,–
Cc1cccc(C2=N/C(=C/c3cccs3)C(=O)O2)c1,-11.6,–

SMILES,"activity, negative = inhibition [%]",Potency
Cc1cc(C)cc(NC(=O)c2cnc3sc(N4CCCC4)nn3c2=O)c1,3.36,–
Cc1ccc(Nc2ccc(C(N)=O)cc2[N+](=O)[O-])cc1,-3.36,–
O=C1C(c2ccccn2)=[N+]([O-])c2ccccc21,–,3.98 µM (active)
CN(C)/C=C1/C(=O)Nc2ccccc21,-7.07,–
CCc1ccc2nc3sc(C(=O)Nc4nnc(CC)s4)c(N)c3cc2c1,–,3.98 µM (active)
Cc1ccc(N2NC(=O)/C(=C/C=C/c3ccco3)C2=O)cc1C,–,10 µM (active)
COc1cccc(C(=O)Nc2nnc(S(=O)(=O)N3CCOCC3)s2)c1,–,3.16 µM (active)
Cc1ccc2nc(/C(C#N)=C/c3ccc(-c4ccc(C(=O)OC(C)C)cc4)o3)[nH]c2c1,-4.05,–
Cc1ccc(Cl)cc1N1CCN(C(=O)c2cccn3c(=O)c4cc(Cl)ccc4nc23)CC1,1.52,–
Cc1nc(NNC(=O)c2ccccc2)cc(-c2ccccc2)n1,-2.19,–
CCOc1cccc(CC(=O)N2CCc3c([nH]c4ccccc34)C2c2ccc(OC)cc2)c1OCC (configuration not stated),-12.2,–
CC(C)CNc1ncnc2c1nnn2C,-0.799,–
COc1cccc(CNS(=O)(=O)c2cc3c(cc2C)n(C)c(=O)c(=O)n3C)c1,-7.39,–
COc1ccc(NS(=O)(=O)c2cc(NC(=O)/C=C/c3cc(OC)c(OC)c(OC)c3)ccc2N2CCCCC2)cc1,-3.88,–
CC(=O)N1CCN(c2ccc(NCc3ccc(C(C)C)cc3)cc2)CC1,–,12.6 µM (active)
Cc1cccn2c(=O)c(/C=C3\SC(=S)N(CC(C)C)C3=O)c(NCCCOC(C)C)nc12,-13.2,–
Cc1cccc(N=C2NN=C(c3c[nH]c4ccccc34)CS2)c1,–,2.82 µM (active)
Cc1ccc(C)c(CNC(=O)c2cc3ccccn3n2)c1,-8.43,–
COc1cc(NC(=O)c2cc(C3CC3)nc3c2c(C)nn3-c2ccccc2)cc(OC)c1,-5.05,–
CCc1ccc(-c2cc(C(=O)NCc3ccco3)c3ccccc3n2)s1,–,25.1 µM (active)
CCC(C)NC(=O)C1c2ccccc2Oc2ccccc21 (configuration not stated),-1.94,–
Cc1cc(C(=O)COC(=O)CCCN2C(=O)c3ccccc3C2=O)c(C)n1C,-9.79,–
O=C(Nc1ccccc1)/C(=C/c1ccc([N+](=O)[O-])cc1)NC(=O)c1ccccc1,-6.58,–
C/C(CC1CC(C)(C)OC1=O)=N/Nc1nc(-c2ccccc2)cs1 (configuration not stated),–,25.1 µM (active)
COCCNC(=O)Nc1ccc2nc(-c3ccco3)c(-c3ccco3)nc2c1,–,3.98 µM (active)
CC(C)(C)OC(=O)N1CCC(c2c(C(=O)N3CCc4ccccc4C3)cnn2-c2ccc(F)cc2)CC1,-16,–

SMILES,"activity, negative = inhibition [%]",Potency
CCN1/C(=C\c2ccc3ccccc3[n+]2CC)Sc2cc(C)ccc21,–,15.8 µM (active)
COc1cc(/C=N/NC(=O)c2ccccc2)ccc1OS(=O)(=O)c1ccccc1,-1.52,–
Cc1c(C(=O)N2CCCC2)oc2c1-c1nn(CC(=O)NCc3ccc(OC(C)C)cc3)cc1CC2,-16.8,–
O=C1CC(c2ccccc2)=NN1c1ccc([N+](=O)[O-])cc1,–,11.2 µM (active)
COc1ccc(SCc2cc(=O)c3ccc(C)c(C)c3[nH]2)cc1,-4.47,–
COCC(C)NS(=O)(=O)c1ccc(N2CCCCS2(=O)=O)cc1 (configuration not stated),6.23,–
CCC(=O)Nc1ccccc1-c1nc2ccccc2n(CC(=O)Nc2ccc(C)c(C)c2)c1=O,-4.76,–
Cc1ccc(-c2csc(NNC(=O)c3ccccc3)n2)cc1,–,12.6 µM (active)
COc1ccc2c(c1OC)C(=O)OC2c1c(O)nc(SC)n(-c2ccccc2)c1=O (configuration not stated),-12.8,–
CNc1ccc(-c2nc(-c3ccccc3C)no2)cc1[N+](=O)[O-],1.98,–
O=C(Nc1ccc(S(=O)(=O)N2CCC(c3nc4ccccc4s3)CC2)cc1)c1ccccc1F,2.61,–
Cc1cc(OCC(=O)Nc2ncn[nH]2)c(C)c(C)c1Br,1.95,–
COc1ccc(N2CCN(C3CC(=O)N(c4ccc5c(c4)OCCO5)C3=O)CC2)cc1 (configuration not stated),-18.6,–
Cc1c(C(=O)N/N=C/c2ccccc2)[nH]c2c([N+](=O)[O-])cccc12,-2.9,–
O=C(COc1ccccc1F)Nc1ccc(C(=O)OCc2cc(=O)n3nc(C4CC4)sc3n2)cc1,-5.48,–
CCOC(=O)c1ccccc1C(=O)N1CCOCCOCCOCC1,-6.87,–
N#C/C(=C\c1ccc(N2CCOCC2)o1)C(=O)N1CCOCC1,-14.6,–
CCc1cccc(C)c1NS(=O)(=O)c1ccc(-c2cc(C)no2)s1,6.56,–
CCOc1ccc(/C=N/NC(N)=S)cc1,-8.57,–
CC1(C)CC(=O)c2ccc(O)cc2O1,-1.2,–
COc1ccc(/C=C(/CC(=O)Nc2ccc(C)cc2)c2nc3ccccc3s2)cc1,-13.3,–
CCCCN(CC)CCCNC(=O)Cn1ncc2c([nH]c3ccc(C)cc32)c1=O,-6.43,–
Cc1nonc1NC(=O)CSc1nc2ccccc2cc1C#N,–,1.78 µM (active)
CC(C)c1ccc(C2C(C#N)=C(N)Oc3c2oc(CO)cc3=O)cc1 (configuration not stated),-9.29,–
CCN1CCc2c(C#N)c(NCc3ccccc3)nc(NCCO)c2C1,–,22.4 µM (active)
CCc1ccc(NC(=O)c2cc(S(=O)(=O)N3CCCC(C)C3)cn2C)cc1 (configuration not stated),4.85,–

SMILES,"activity, negative = inhibition [%]",Potency
Cc1ccc2cccc(NC(=O)C(C)Oc3ccc(C)c(C)c3)c2n1 (configuration not stated),6.23,–
CC1=C/C(=N\S(=O)(=O)c2ccccc2)C(C(C)C)=CC1=O,0.736,–
O=C1C(Cl)=C(N2CCOCC2)C(=O)N1c1ccccc1,–,12.6 µM (active)
Fc1ccccc1Oc1ncnc2c1oc1ccccc12,0.723,–
O=C(NCc1ccccc1Cl)c1cccn1-c1nnc(N2CCCCC2)s1,-3.55,–
Cc1ccccc1OCCSc1nc2ccc(NC(=O)c3ccco3)cc2s1,8.23,–
CCOC(=O)c1c(S(=O)(=O)N2CCC(C(=O)NCc3ccccc3OC)CC2)c(C)n(C)c1C,7.16,–
COc1cc(Cl)c(NC(=O)CC(C)S(=O)(=O)c2cc3c(cc2C)NC(=O)CO3)c(OC)c1 (configuration not stated),2.57,–
N#Cc1ccccc1Cn1cnc2nc3c(cc2c1=O)CCCC3,6.09,–
Cc1cc(C)cc(-n2c(SCC(=O)NCC3CCCO3)nc3c([nH]c4ccccc43)c2=O)c1 (configuration not stated),-15.4,–
CCc1ccccc1NC(=O)c1sc2nc3c(cc2c1N)CN(Cc1ccccc1)CC3,-9.56,–
Cc1cccc2c(=O)cc(CSc3ccccc3NC(=O)C(C)C)[nH]c12,-2.42,–
CCn1c(-c2cc(OC)ccc2OC)csc1=Nc1c(C)n(C)n(-c2ccccc2)c1=O,-0.49,–
CCc1nnc(NC(=O)c2cccc(S(=O)(=O)N(C)c3ccc(OC)cc3)c2)s1,-6.54,–
Cc1nonc1C(=O)N/N=C/c1ccc(O)cc1,-13.5,–
Cc1ccc2sc(N(Cc3cccnc3)C(=O)C3COc4ccccc4O3)nc2c1C (configuration not stated),-8.74,–
CC(=O)Oc1cccc(N2C(=O)C3CC=C(Cl)CC3C2=O)c1 (configuration not stated),4.98,–
Cc1[nH]c2ccccc2c1SCC(=O)Nc1nccs1,-6.38,–
Cc1ccc(S(=O)(=O)c2cn(Cc3ccccc3)c3cc(N4CCCC4)c(F)cc3c2=O)c(C)c1,9.83,–
Clc1cccc(-n2ncc3c(NCCc4ccccc4)ncnc32)c1,-9.03,–
COc1ccc(C(=O)Nc2nc(-c3ccc(S(=O)(=O)N4CCOCC4)cc3)cs2)cc1,-6.13,–
Cc1cccc(CC(=O)Nc2cccc(-c3cn4cccnc4n3)c2)c1,-5.47,–
CC1=C(c2ccc(C)c(C)c2)S(=O)(=O)NC1=NCc1ccccc1Cl,-5.79,–
COc1cccc(CNC(=O)C2CCN(S(=O)(=O)c3ccc4c(ccn4C)c3)CC2)c1,3.32,–
